The list is not random: actives were taken first. Their share in the collection is about 2.5%.
Anesthetic bind – qHTS Assay for Identification of Novel General Anesthetics; Ferritin light chain (Equus caballus), P02791; apoferritin/1-aminoanthracene competitive binding, fluorescence; Potency, µM (top dose mostly 77.5 µM), most hits filed as inhibitors; 0.074% of 350,000 active; AID 485281, 2010; also: nearly all actives have a fitted effect of over 20% in size
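Probe: 1-aminoanthracene (50% saturated, PBS). Protein: horse-spleen apoferritin, 10 uM. Incubation: 10 min, room temperature. Detection: 380 nm excitation, 535 nm emission. Analysis: normalized response, four-parameter Hill.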
ClpP mod – qHTS Assay for Activators of ClpP; ATP-dependent Clp protease proteolytic subunit (Bacillus subtilis (strain 168)), P80244; purified B. subtilis ClpP, FRET peptide cleavage, 20 min; Potency, µM (series often up to 57.5 µM); 1.9% of 340,000 active; active = well fitted falling curve with a large enough effect; inconclusive = small, poorly fitted or top-dose-only effect; inactive = no such curve, though single readings can be large or run the other way; also: the source files actives as falling curves though it sought activators and does not explain the sign; nearly all actives have a fitted effect of over 65% in size
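ClpP 10 microg/mL final, pH 8 Tris/KCl buffer with BSA, glycerol, Tween-20; compound pinned in; FRET-FV substrate; RT 20 min; Ex320/Em430; ΔFRET vs ADEP 5.8 microM, DMSO, no enzyme.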
miR-21 reporter – qHTS Assay for Modulators of miRNAs and/orActivators of miR-21; 340,000 tested, under 10 active; Potency, µM (highest dose often 38.3 µM), most hits filed as activators; HeLa miR-21 FLuc reporter, luciferase, 48 h;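 also: miR-21 action dims this reporter so a rising signal means less miR-21 action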
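HeLa cells endogenously expressing miR-21, stably carrying CMV-driven firefly luciferase with a downstream miR-21 binding site, 2000 cells/well. Titrations up to approximately 40 uM, 48 hours; luciferase luminescence read.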
TrxR1 substrate – qHTS Assay for Substrates of Mammalian Selenoprotein Thioredoxin Reductase 1 (TrxR1): qHTS; 0.01% of 390,000 active; Potency, µM (top dose mostly 114 µM); purified TrxR1 substrate turnover, NADPH consumption readout; AID 588456, 2011; Thioredoxin reductase 1, cytoplasmic (Rattus norvegicus), O89049; also: nearly all actives have a fitted effect of over 50% in size
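Rat TrxR1, dispensed at 90 nM, was prereduced with 400 uM NADPH (final) for 5 min at ~22 deg C, then incubated with compound 15 min before 400 uM selenite. A first-read NADPH fluorescence drop versus no-compound background flagged substrates.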
rTrxR1 inhibitor – qHTS Assay for Inhibitors of Mammalian Selenoprotein Thioredoxin Reductase 1 (TrxR1): qHTS; Thioredoxin reductase 1, cytoplasmic (Rattus norvegicus), O89049; recombinant rTrxR1, NADPH fluorescence consumption, selenite substrate; Potency, µM (highest dose often 114 µM), usual class: inhibitors; 1% of 390,000 active; also: nearly all actives have a fitted effect of over 65% in size
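Rat TrxR1 (90 nM in the dispensed reagent) was pre-reduced with 400 uM NADPH for 5 min at room temperature, then incubated with compound for 15 min. After 400 uM selenite was added, NADPH fluorescence (Ex 340/Em 450 nm) was followed for 8 min.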
Each line names hits and unclear results; the compound was inactive in the other large screens; ! = a repeat was not active. Unless noted, calls follow the shape of the dose curve; as a rule, active = well fitted curve in the direction sought with a large enough effect; inconclusive = small, poorly fitted or top-dose-only effect, or another doubt; inactive = no such curve, though single readings can be large; an effect the other way counts as inactive or inconclusive.

COCCNC(=O)Cc1c(C)c2c(cc(C)c3c(C(C)(C)C)coc32)oc1=O	ClpP mod 14µM
COc1ccc2oc(C(=O)OCC(=O)NC(C)(C#N)C3CC3)c(C)c2c1 (configuration not stated)	ClpP mod 31.6µM (no result: Anesthetic bind, miR-21 reporter)
COc1ccc2[nH]c3c(c2c1)CCNC3=O	none (no result: Anesthetic bind, ClpP mod, miR-21 reporter)
CCS(=O)(=O)c1ncc(Cl)c(C(=O)Nc2ccc(S(=O)(=O)N(C)c3ccccc3)cc2)n1	miR-21 reporter inconclusive, rTrxR1 inhibitor 2.8µM
COc1ccc(CC(=O)Nc2ccc(-c3nc4cc(C)ccc4o3)c(O)c2)cc1OC	ClpP mod 35µM
CC(Sc1cccc2cccc(C(=O)O)c12)C(=O)O (configuration not stated)	ClpP mod 14µM
COCCNC(=O)c1cc(Sc2ccc(F)cc2F)nc2ccccc12	none
Cc1c(Cl)cccc1NC(=S)N1CCN(C(=O)C2CCCO2)CC1 (configuration not stated)	ClpP mod 28µM
COc1ccccc1NC(=O)Cc1cccc2ccccc12	none (no result: ClpP mod)
CCOC(=O)c1cc2c(=O)n3cccc(C)c3nc2n(Cc2ccco2)c1=NC(=O)c1cccnc1	ClpP mod 14µM, rTrxR1 inhibitor inconclusive
CCN(CC)c1ccc(SS(=O)(=O)O)cc1	ClpP mod 14.1µM!
COC(=O)COc1cc(OCC(=O)OC)c2c(C)c(Cl)c(=O)oc2c1	ClpP mod 14µM, rTrxR1 inhibitor inconclusive
Nc1nc(-c2ccco2)nn1S(=O)(=O)c1ccccc1	none (no result: ClpP mod)
N#CC1=C(N)N2C(=C(C#N)C13CCN(Cc1ccccc1)CC3)Nc1ccccc12	ClpP mod 32µM
COc1ccc2[nH]c(=O)c(CN(c3ccccc3)S(=O)(=O)c3ccccc3)cc2c1	none
CCOc1ccccc1CNC(=O)c1cnc2sc(N(CC)CC)nn2c1=O	ClpP mod 8.9µM
COc1ccc(-c2cc(C)no2)cc1S(=O)(=O)NC1CCC(C)CC1 (configuration not stated)	none
CCOC(=O)c1cc2c(=O)n3ccccc3nc2n(CC(C)C)c1=NC(=O)c1ccco1	ClpP mod 7.1µM
CC(C)(C)OC(=O)N1CCC(c2c(C(=O)NCc3ccco3)cnn2-c2ccc(F)cc2)CC1	none
CC1CCCC(C)N1Cc1cn2ccccc2n1 (configuration not stated)	ClpP mod 18µM
O=C(Nc1ccc(C(=O)N2CCN(c3cccc(Cl)c3)CC2)cc1)c1nsc2ccccc12	none
Cc1cccc(OCC(=O)NCc2ccc3c(c2)CCN3C(=O)c2ccccc2)c1	none
O=C(O)c1cccc(Cn2c(Cl)c(/C=N/NC(=O)c3ccccc3Cl)sc2=O)c1	none
OC1=C(O)c2nc3cc(F)ccc3nc21	rTrxR1 inhibitor 1.6µM
Cc1c(C(=O)Nc2cccc(C(F)(F)F)c2)oc2ccc3c(c12)C(=O)CC(C)(C)O3	none
O=C(O)c1cc(N2C(=O)CCC2=O)ccc1NCc1cccnc1	none
N#Cc1c(-c2ccccc2)cc(-c2ccccc2)nc1SCC(O)CS(=O)(=O)Cc1ccc(Cl)cc1 (configuration not stated)	ClpP mod 10µM
COc1cc(S(=O)(=O)O)c(C)cc1N=Nc1c(O)ccc2cc(S(=O)(=O)O)ccc12	none (no result: Anesthetic bind, miR-21 reporter)
C[C@H](CO)N1C[C@H](C)[C@@H](CN(C)C(=O)Nc2ccccc2)Oc2c(NC(=O)c3ccncc3)cccc2C1=O	none (no result: Anesthetic bind, miR-21 reporter)
Cc1cccc(-n2ncc(C(=O)NCc3ccccn3)c2C2CCN(C(=O)OC(C)(C)C)CC2)c1	none
CC(OC(=O)c1cc2c(ccc3ccccc32)oc1=O)c1nc2ccccc2s1 (configuration not stated)	ClpP mod 2.8µM
CC(C)Sc1ncc(Cl)c(C(=O)N(Cc2ccc(F)cc2)C2CCS(=O)(=O)C2)n1 (configuration not stated)	none
COc1cc(NC(=O)c2cc(-c3cccc(Cl)c3)on2)c(OC)cc1Cl	none
CSc1ccc(-c2cc(=O)c3ccccc3o2)cc1	ClpP mod 10µM
CCN(CC)c1nn2c(=O)c(C(=O)NCCc3ccccc3C)cnc2s1	ClpP mod 4µM
CC(C(=O)NC1CCCC1)N(C(=O)c1ccc(-c2ccccc2)[nH]1)c1ccccc1F (configuration not stated)	ClpP mod 32µM
Cc1cc(=O)oc2cc(Oc3ncccn3)ccc12	ClpP mod 32µM
Cc1ccc(C)c(C(=O)C[n+]2cccc(Br)c2)c1	none (no result: Anesthetic bind, miR-21 reporter)
O=C(CCSc1ccccn1)c1ccccc1	rTrxR1 inhibitor 2µM (no result: ClpP mod)
Cc1ccc2oc(-c3ccc(C)c(NC(=O)/C=C/c4ccco4)c3)nc2c1	rTrxR1 inhibitor 32µM
COc1ccc(NC(=O)c2ccco2)cc1NC(=O)C(C)(C)Oc1ccc(Cl)cc1	none
CCCC(=NCc1ccccc1)C1=C(O)C(C(=O)OC)C(C)(C)CC1=O (configuration not stated)	none
O=C(O)c1cccc(N2C(=O)c3ccc4c5c(ccc(c35)C2=O)C(=O)N(c2cccc(C(=O)O)c2)C4=O)c1	none (no result: ClpP mod)
CC(=O)c1sc(Nc2nc3cc4c(cc3s2)OCO4)nc1C	none (no result: ClpP mod)
CCOC(=O)N/N=C1\CCc2ccccc21	ClpP mod 31.6µM
Cc1ccc(NC(=O)C(Cc2ccccc2)n2cccc2)cc1C (configuration not stated)	none
COC(=O)C1=C[C@@H](C(=O)OC)C2C3=C(C(=O)[C@]2(C)NC(=O)c2ccccc2)[C@H](C)n2c(=O)n(C)c(=O)n2[C@@H]3C1 (some centres not stated)	none (no result: ClpP mod, miR-21 reporter)
COc1cc(OC)cc(-n2c(=O)c3ccccc3n(Cc3ccccc3C#N)c2=O)c1	none
O=C(CCS(=O)(=O)c1ccccc1)N1CCN(c2ccc(F)cc2)CC1	none
O=C1CCNc2cc3ccccc3cc21	ClpP mod 28.2µM
CCCCCCNc1cc2n(c(=O)n1)CCc1cc(OC)c(OC)cc1-2	ClpP mod 15.8µM
CCOC(=O)NN=C1c2ccccc2-c2ccccc21	none
Clc1ccc2[nH]c3c(NCCCN4CCOCC4)ncnc3c2c1	ClpP mod 20µM
CCOC(=O)C1C(C#N)=C(N)OC(C)=C1c1ccncc1 (configuration not stated)	ClpP mod 32µM
Cc1cccc(C(=O)Nc2cccc(C(=O)OCc3cc(=O)n4nc(C5CC5)sc4n3)c2)c1	Anesthetic bind inconclusive
O=C1NCCc2c1[nH]c1ccccc21	ClpP mod 25µM
CC(=O)NNC(=O)c1cc2c3ccccc3n(C)c2s1	none

Bioassay records (PubChem BioAssay)
